Several values for one entry are separate records, joined by “and”; a condition that tells them apart may be missing. Identical values can stand only once. In all, about 5,500 compounds went through this assay and about 2,000 (36%) were called active. Not shown: some 18% with an inconclusive outcome. Cut-off read from the data, not from the text of the source: active = normalized growth mostly below about 0.91 (no sharp cut-off); inconclusive = no clear call, values can overlap the other calls; inactive = mostly above about 0.92. This is one part of the list.
Assay: chemical genetic growth profiling, strain panel (AID 1159580);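 note: tested at 20 µM; growth read once vehicle control cultures reached saturation at 30 °C; 1 = growth at the plate median or of vehicle wells; lower values mean less growth of the strain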
Details: S. cerevisiae deletion strains, growth OD

Measured: normalized growth

C[C@]12CCC(=O)C=C1C=CC1C2CC[C@@]2(C)C1CC[C@@]2(O)CCC(=O)O (stereo partly specified)
inactive: locus YAL013W, strain DEP1, active compounds read low 1 | locus YAL021C, strain ccr4, active compounds read low 1.02 | locus YAL026C, strain drs2, active compounds read low 1.01 | locus YAL030W, strain snc1, active compounds read low 1.02 | locus YBL061C, strain skt5, active compounds read low 1.03 | locus YBR009C, strain hhf1, active compounds read low 0.997 | locus YBR021W, strain FUR4, active compounds read low 0.985 | locus YBR023C, strain chs3, active compounds read low 1.02 | locus YBR171W, strain sec66, active compounds read low 1.03 | locus YBR229C, strain ROT2, active compounds read low 0.991 | locus YBR231C, strain swc5, active compounds read low 1.01 | locus YBR279W, strain paf1, active compounds read low 1.03 | locus YCL011C, strain gbp2, active compounds read low 1.03 | locus YCL016C, strain dcc1, active compounds read low 1.01 | locus YCL029C, strain bik1, active compounds read low 0.963 | locus YCL069W, strain vba3, active compounds read low 1.04 | locus YCR088W, strain abp1, active compounds read low 1.03 | locus YDL005C, strain med2, active compounds read low 1.03 | locus YDL035C, strain GPR1, active compounds read low 1.02 | locus YDL040C, strain nat1, active compounds read low 1.04 | locus YDL074C, strain BRE1, active compounds read low 0.969 | locus YDL101C, strain DUN1, active compounds read low 0.982 | locus YDL134C, strain PPH21, active compounds read low 0.99 | locus YDL185W, strain tfp1, active compounds read low 0.982 | locus YDL192W, strain arf1, active compounds read low 0.997 | locus YDR001C, strain nth1, active compounds read low 1.01 | locus YDR069C, strain doa4, active compounds read low 1.01 | locus YDR101C, strain arx1, active compounds read low 0.98 | locus YDR137W, strain rgp1, active compounds read low 0.986 | locus YDR150W, strain NUM1, active compounds read low 1 | locus YDR159W, strain sac3, active compounds read low 0.982 | locus YDR162C, strain NBP2, active compounds read low 1 | locus YDR195W, strain ref2 1.02 | locus YDR297W, strain sur2, active compounds read low 1.02 | locus YDR318W, strain mcm21, active compounds read low 0.986 | locus YDR334W, strain swr1, active compounds read low 1.04 | locus YDR335W, strain msn5, active compounds read low 1.03 | locus YDR388W, active compounds read low 0.988 | locus YDR392W, strain spt3, active compounds read low 0.978 | locus YDR502C, strain sam2, active compounds read low 0.989 | locus YEL003W, strain gim4, active compounds read low 1.02 | locus YEL037C, strain rad23, active compounds read low 1.04 | locus YEL061C, strain CIN8 (second series), active compounds read low 1.02 | locus YEL061C, strain CIN8, active compounds read low 0.999 | locus YER015W, strain faa2, active compounds read low 1.04 | locus YER016W, strain bim1, active compounds read low 1 | locus YER110C, active compounds read low 0.986 | locus YER111C, strain swi4, active compounds read low 1.03 | locus YER155C, strain BEM2 (second series), active compounds read low 1.02 | locus YER155C, strain BEM2, active compounds read low 0.986 | locus YER167W, strain BCK2, active compounds read low 1.01 | locus YFR010W, strain ubp6, active compounds read low 1.04 | locus YGL078C, strain dbp3, active compounds read low 0.983 | locus YGL086W, strain mad1, active compounds read low 1 | locus YGL167C, strain pmr1, active compounds read low 1.02 | locus YGL173C, strain kem1, active compounds read low 1.01 | locus YGL227W, strain vid30, active compounds read low 1.01 | locus YGL240W, strain doc1, active compounds read low 0.968 | locus YGL248W, strain PDE1, active compounds read low 0.994 | locus YGL253W, strain hxk2, active compounds read low 1.03 | locus YGR078C, strain PAC10, active compounds read low 0.987 | locus YGR135W, strain pre9, active compounds read low 0.988 | locus YGR229C, strain SMI1, active compounds read low 1.03 | locus YGR252W, strain gcn5, active compounds read low 1.07 | locus YHR013C, strain ard1, active compounds read low 1.02 | locus YHR027C, strain rpn1, active compounds read low 1.02 | locus YHR030C, strain SLT2, active compounds read low 0.996 and 1.06 | locus YHR079C, strain IRE1 (second series), active compounds read low 0.991 | locus YHR079C, strain IRE1, active compounds read low 1.08 | locus YHR094C, strain hxt1, active compounds read low 0.993 | locus YHR129C, strain ARP1, active compounds read low 0.986 | locus YHR142W, strain chs7, active compounds read low 1.05 | locus YHR200W, strain rpn10, active compounds read low 0.984 | locus YIL066C, strain RNR3, active compounds read low 0.982 | locus YIL073C, strain SPO22, active compounds read low 0.975 | locus YIL125W, strain kgd1, active compounds read low 1.01 | locus YIR030C, strain dcg1, active compounds read low 0.991 | locus YJL092W, strain hpr5, active compounds read low 1.03 | locus YJL095W, strain BCK1 (second series), active compounds read low 1.03 | locus YJL095W, strain BCK1, active compounds read low 0.956 and 1.05 | locus YJL115W, strain asf1, active compounds read low 1.03 | locus YJL129C, strain trk1, active compounds read low 1.06 | locus YJL134W, strain LCB3, active compounds read low 0.997 | locus YJL154C, strain vps35, active compounds read low 1.01 | locus YJL164C, strain tpk1, active compounds read low 1.01 | locus YJL166W, strain qcr8, active compounds read low 0.996 | locus YJL168C, strain set2, active compounds read low 0.987 | locus YJL187C, strain SWE1 (second series), active compounds read low 0.971 | locus YJL187C, strain SWE1, active compounds read low 1.03 | locus YJR043C, strain POL32, active compounds read low 0.974 | locus YJR066W, strain TOR1, active compounds read low 0.976

— PubChem BioAssay AID1159580 (chemical genetic matrix, 2015)
